High-throughput results (PubChem BioAssay)
Hits are enriched below; roughly 1% of the tested compounds scored in any of these assays.
USP2a block = blocks human ubiquitin-specific protease USP2a. O75604. USP2 core, Ub-CHOP2 coupled fluorogenic reporter, 485/531. Potency, µM (highest dose often 38.3 µM), for the others: at the highest dose activity change, negative = inhibition, actives largely listed as inhibitors. actives 0.01% (n = 330,000);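 further: plate controls were DMSO wells for no effect and full inhibition by NEM control for full effect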
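USP2 core (10nM final) preincubated 30min RT with compound in 20mM Tris-HCl pH 8.0, 2mM CaCl2, 2mM beta-mercaptoethanol, 0.05% CHAPS; 25nM Ub-CHOP2 plus 25nM reporter substrate added, fluorescence (Ex485/Em531) read after 60min.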
rTrxR1 inhibitor = blocks rat thioredoxin reductase 1; Potency, µM (doses to about 114 µM), for inactives: top-dose activity change, negative = inhibition, hits mostly inhibitors; AID 588453; actives 1% (n = 390,000); recombinant rTrxR1, NADPH fluorescence consumption, selenite substrate; O89049; further: nearly all actives have a fitted effect of over 65% in size
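Rat TrxR1 (90 nM in the dispensed reagent) was pre-reduced with 400 uM NADPH for 5 min at room temperature, then incubated with compound for 15 min. After 400 uM selenite was added, NADPH fluorescence (Ex 340/Em 450 nm) was followed for 8 min.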
GALK inh = galactokinase (human) inhibition; P51570; Purified GALK, Kinase-Glo residual ATP luminescence; Potency, µM (doses to about 57.5 µM), without a hit: at the highest dose activity change, negative = inhibition, usual class: inhibitors; actives 0.007% (n = 270,000); AID 1868
Target sequence (P51570 whole entry, looked up): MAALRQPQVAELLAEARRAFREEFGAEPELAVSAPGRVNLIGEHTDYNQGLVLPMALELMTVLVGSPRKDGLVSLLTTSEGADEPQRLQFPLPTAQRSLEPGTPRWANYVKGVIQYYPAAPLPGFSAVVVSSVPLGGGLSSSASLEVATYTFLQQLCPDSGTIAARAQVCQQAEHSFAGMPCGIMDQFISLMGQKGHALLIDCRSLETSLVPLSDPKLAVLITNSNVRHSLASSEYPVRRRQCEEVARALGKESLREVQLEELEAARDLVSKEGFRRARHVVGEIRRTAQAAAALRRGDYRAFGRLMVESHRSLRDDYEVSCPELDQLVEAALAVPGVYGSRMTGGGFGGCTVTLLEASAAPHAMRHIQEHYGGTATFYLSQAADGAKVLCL
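GALK at 5 nM final was combined with compound, 35 uM ATP and 100 uM galactose in HEPES pH8.0 with MgCl2 and DTT. The reaction ran one hour at room temperature before luminescent ATP detection.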
TrxR1 substrate = is turned over as a substrate by rat TrxR1. O89049. purified TrxR1 substrate turnover, NADPH consumption readout. Potency, µM (titrated, usually from 114 µM), for the others: at the highest dose activity change, negative = substrate turnover. AID 588456. actives 0.01% (n = 390,000); further: nearly all actives have a fitted effect of over 50% in size
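Rat TrxR1, dispensed at 90 nM, was prereduced with 400 uM NADPH (final) for 5 min at ~22 deg C, then incubated with compound 15 min before 400 uM selenite. A first-read NADPH fluorescence drop versus no-compound background flagged substrates.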
Eya2 inh = blocks the phosphatase activity of human Eya2; AID 488837; O00167; Potency, µM (titrated, usually from 76.9 µM), inactives show at the highest dose activity, negative = inhibition, most hits filed as inhibitors; recombinant Eya2, OMFP fluorescence dephosphorylation (OMFP is methylfluorescein phosphate); actives 0.006% (n = 330,000)
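Eya2 (0.2 uM) preincubated 10 min at ambient with compound, then OMFP substrate added at 50 uM; 10 min reaction in 50 mM HEPES pH 7.5, 50 mM NaCl, 5 uM MgCl2, 0.05% BSA, 1 mM DTT. Fluorescence read at Ex 485/Em 525 nm.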
RGS4 inhibitor = inhibitors of human regulator of G protein signaling 4; P49798; actives 0.039% (n = 390,000); Potency, µM (series often up to 114 µM), without a hit: top-dose activity change, negative = inhibition, most hits filed as inhibitors; Transcreener GDP fluorescence polarization, RGS4-accelerated GTP hydrolysis; further: nearly all actives have a fitted effect of over 75% in size
Target sequence (P49798 whole entry, looked up): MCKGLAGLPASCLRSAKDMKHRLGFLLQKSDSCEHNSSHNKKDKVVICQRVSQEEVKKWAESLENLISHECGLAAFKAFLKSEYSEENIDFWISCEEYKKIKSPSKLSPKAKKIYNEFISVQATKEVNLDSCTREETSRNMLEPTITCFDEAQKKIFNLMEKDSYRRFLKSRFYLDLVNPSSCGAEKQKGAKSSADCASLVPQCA
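MLSMR compounds (23 nl, pin-transferred) preincubated 10 min at room temperature with a 500nM (2x) first reagent, then RGS4 at 900nM (2x) plus Transcreener GDP mix added; fluorescence polarization (620/688 nm) read before and after 90 min at 30 °C.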
* = called active by the depositor; ? = inconclusive; . = no result shown; ! = not active in a repeat; [ ] = dose if it differs, or a comment. The call rests on the fitted dose curve; in most records, active means well fitted curve in the direction sought with a large enough effect; inconclusive means small, poorly fitted or top-dose-only effect, or another doubt; inactive means no such curve, though single readings can be large; an effect the other way counts as inactive or inconclusive. Unless noted, on the % scale 0 is the no-effect control and ±100 the full control effect; potency means the concentration at half of the fitted maximal effect.

SMILES	USP2a block	rTrxR1 inhibitor	GALK inh	TrxR1 substrate	Eya2 inh	RGS4 inhibitor
CCCC(O)(CCC)C(=O)NN(C(=O)CCl)c1ccccc1	2%	11µM*	1%	8%	0%	-15%[11.4 µM]
Cc1ccc(S(=O)(=O)C2CS(=O)(=O)CC2O)cc1 (stereo not drawn)	0%	14%	-1%	9%	23%	24%
COc1cc2c(NC3CCN(C)CC3)nc(N3CCCN(C)CC3)nc2cc1OCCCN1CCCC1	.	50µM*	.	50%	.	.
CC(C)CNc1ncnc2oc(-c3ccco3)c(-c3ccco3)c12	.	?	.	11%	.	-39%
COc1cccc(CNc2nc3nc(C)cc(C)n3n2)c1	4%	38%[57.1 µM]	2%	39%[57.1 µM]	-22%	-12%
O=C1NN(c2ccccc2)C(=O)/C1=C\c1ccccc1	1%	28µM*	-4%	-5%	-15%	?
Cc1ccc(-c2nc(=Nc3c(C)cc(C)cc3C)sn2-c2ccccc2)cc1	.	2%	.	9%[0.0914 µM]	.	?
O=C(c1ccccc1)c1ccccc1N1C(=O)C=CC1=O	-1%	2.2µM*	1%	13%[57.1 µM]	8%	?
CCOC(=O)c1c(-c2ccc(C)o2)csc1NC(=O)CN1CCN(CC)CC1	1%	4.5µM*	1%	7%	18%	?
O=C(NN1C(=O)/C(=C/C=C/c2ccco2)SC1=S)c1ccncc1	?	13µM*	-4%	-7%	2%	?
O=c1cc(-c2ccccc2)oc2cccc(O)c12	.	14%	.	7%	.	8.4µM*!
O=C1/C(=C\c2ccc(Cl)c(Cl)c2)CN(C(=O)CCN2CCOCC2)C/C1=C/c1ccc(Cl)c(Cl)c1	.	1.4µM*	.	11%[57.1 µM]	.	-109%
CCCCCCCCCCCCCCCC[n+]1ccc(/C=C/c2c(C)[nH]c3ccccc23)cc1	.	5%	.	-1%	.	.
O=C1C2C3C=CC(CNS(=O)(=O)c4ccccc4[N+](=O)[O-])(O3)C2C(=O)N1c1ccccc1 (stereo not drawn)	2%	18µM*	-2%	15%[57.1 µM]	-2%	?
O=C(NC(=S)Nc1cccnc1)c1cccc(Br)c1	2%	56µM*	-1%	-10%	-14%	-25%
CCCCCCCCN1[C@@H](CC(C)=O)c2ccc(/C=C/C(C)=O)cc2S1(=O)=O	.	?	.	0%	.	.
C=C1C=CS(=O)(=O)N(C(CC(C)C)C(=O)OC)C1 (stereo not drawn)	.	11µM*	.	-2%	.	-24%
CN1CCC(=O)N(C(CSc2ccc(Br)cc2)c2ccccc2)CC1 (stereo not drawn)	.	-16%	.	-4%	.	5%
O=C(CC(c1ccccc1)c1ccco1)N1CCCCC1 (stereo not drawn)	0%	.	-2%	.	2%	.
O=C(CC(Sc1ccc(Br)cc1)C(=O)O)c1ccc(F)cc1 (stereo not drawn)	-3%	28µM*	4%	2%	5%	-53%
CC(C)c1nnc(NC(=O)c2nc(S(=O)(=O)Cc3ccccc3)ncc2Cl)s1	-1%	50µM*	-3%	-2%	10%	?
C=C1NN(Cc2ccccc2)C(=O)N1c1ccc(OCc2ccccc2)cc1	.	0%	.	-2%	.	.
CN(C)C(=O)N1CCN(S(=O)(=O)c2ccc3ccccc3c2)CC1	-1%	-8%	-4%	-11%	0%	8%
O=C(CSC1=NS(=O)(=O)c2cc(F)ccc2N1)Nc1ccccc1	0%	16%	.	6%	1%	9%
CCSc1nnc(NC(=O)C2Cc3ccccc3CN2C(=O)c2ccco2)s1 (stereo not drawn)	-3%	32µM*	-1%	-2%	-5%	-10%
SMILES	USP2a block	rTrxR1 inhibitor	GALK inh	TrxR1 substrate	Eya2 inh	RGS4 inhibitor
CC(C)(C)c1ccc(C(=O)Nc2ccc(NC(=O)c3ccc(Cl)c(Cl)c3)cc2)cc1	.	1%	.	4%	.	-8%
COc1ccc2c(c1)CCc1c(C(=O)N3CCCCCC3)noc1-2	-1%	11µM*	0%	1%	-30%	21%
Cc1cccc(NC(=O)c2ccc(CNS(=O)(=O)c3ccc4c(c3)C(C)(C)C(=O)N4C)cc2)c1	.	11%	.	-5%	.	11%
CCOc1cc(CNc2ccc(O)cc2)ccc1OCc1ccc(Cl)cc1Cl	1%	28µM*	-6%	-21%	7%	?
Cc1ccc(S(=O)(=O)N2[C@@H](c3ccccc3F)C(C(=O)O)=CC[C@H]2c2ccc(Cl)c(Cl)c2)cc1	11µM*	5%[57.1 µM]	.	5%	?	5%
O=C(Nc1c(Cl)cc([N+](=O)[O-])cc1Cl)c1cc(Cl)cc(Cl)c1O	.	-16%	.	-4%	.	-8%
Oc1ccccc1C1C=C(c2ccc3c(c2)OCO3)NC(c2cccc(F)c2)N1 (stereo not drawn)	.	-21%	.	-5%	.	-1%
NCCCN(Cc1ccc(Cl)c(Cl)c1)c1ccccn1	.	-5%	.	8%	.	-19%
O=C(O)C1Nc2c(Cl)cc(Cl)cc2C2C=CCC12 (stereo not drawn)	-2%	20µM*	4%	4%	3%	?
Cc1ccc(NCCC(=O)c2ccc(Cl)cc2)cc1C	2%	50µM*	0%	14%	-1%	-2%
Cc1ccccc1C(=O)Nc1nnc(S(=O)(=O)N(C)Cc2ccccc2)s1	.	8%	.	-4%	.	1%
Brc1cccc[n+]1CCCC[n+]1ccccc1Br	.	?	.	-13%	.	.
Cc1ccc(CNC(=O)Cn2ccc3ccccc3c2=O)o1	4%	40µM*	1%	0%	16%	-23%
CNc1oc(-c2ccc(F)cc2)nc1S(=O)(=O)c1ccccc1	0%	1%[57.1 µM]	-2%	1%[57.1 µM]	-3%	-5%
Nc1cccc2[nH]cnc12	.	0%	.	1%	.	.
CCOc1ccc(NC(=O)CSc2nc(-c3cccs3)cc(C(F)(F)F)c2C#N)cc1	.	17%	.	-1%	.	-11%
O=C(O[C@H]1[C@H](Cc2ccccc2)NS(=O)(=O)[C@H]2CC3C=C[C@]12O3)c1ccc(Br)cc1	.	20%	.	0%	.	.
CNc1ccc(C=C2c3ccccc3-c3ccccc32)cc1	.	-5%	.	-5%	.	.
CC(C)c1ccc(C2C3=C(CC(C)(C)CC3=O)NC3=C2C(=O)c2ccccc23)cc1 (stereo not drawn)	0%	?	1%	4%[57.1 µM]	-30%	-37%
CCOc1ccc2[nH]c(=O)c(C(c3nnnn3Cc3ccco3)N3CCCC(C)C3)cc2c1 (stereo not drawn)	-1%	13µM*	-2%	17%[57.1 µM]	11%	-17%
CS(=O)(=O)c1ccc(C(=O)OCC(=O)NCc2cccs2)cc1[N+](=O)[O-]	-1%	1.8µM*	.	10%[57.1 µM]	-1%	9%
COC(=O)c1ccccc1NC(=O)c1ccc2c(c1)OCCO2	1%	-8%	0%	-10%	-3%	-12%
CC(=O)Oc1ccccc1C(=O)C=Cc1cccc([N+](=O)[O-])c1	.	25µM*	.	-4%	.	?
CSc1nnc(-c2ccccc2)c(-c2ccccc2)n1	10%	5%	1%	-3%	3%	0%
